Common to all, as to test: DAPPL (digital affinity profiling via proximity ligation, sequencing); 10 mM Tris-HCl pH 7.5, 50 mM NaCl, 1 mM DTT, 4% glycerol, room temperature, 30 min; GST-TFs on glutathione beads, 16-mer random dsDNA library, 0.1% formaldehyde crosslink after washing; high values mean tight binding
What all share (details): protein: recombinant; tags: N-terminal GST; dsDNA, one strand shown

The target in one assay is T1, ERF (Homo sapiens, UniProt P50548 1-548).
T1 sequence: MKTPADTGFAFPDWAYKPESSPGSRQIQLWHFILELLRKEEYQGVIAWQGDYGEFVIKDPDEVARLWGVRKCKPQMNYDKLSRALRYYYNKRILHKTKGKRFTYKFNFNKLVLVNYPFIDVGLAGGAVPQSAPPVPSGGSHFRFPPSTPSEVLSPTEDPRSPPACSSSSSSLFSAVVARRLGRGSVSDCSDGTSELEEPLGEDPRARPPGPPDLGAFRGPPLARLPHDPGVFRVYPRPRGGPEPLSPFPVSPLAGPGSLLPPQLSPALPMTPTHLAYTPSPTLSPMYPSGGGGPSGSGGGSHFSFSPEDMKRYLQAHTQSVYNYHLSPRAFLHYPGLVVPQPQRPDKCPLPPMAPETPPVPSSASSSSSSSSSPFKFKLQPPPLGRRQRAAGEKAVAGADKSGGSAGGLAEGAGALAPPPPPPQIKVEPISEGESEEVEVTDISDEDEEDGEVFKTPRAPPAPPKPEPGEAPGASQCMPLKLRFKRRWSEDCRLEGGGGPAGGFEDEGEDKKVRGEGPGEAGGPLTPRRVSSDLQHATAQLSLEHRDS
In short, it runs like this: (§1)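 Binding signal is defined as a hexamer's read frequency for one factor over its frequency for the tag-only sample. To obtain reads, GST-fused human transcription factors were expressed in yeast, captured on glutathione beads, barcoded with DNA and pooled with that sample. Pools met 200 nmole of a 16-mer random double-stranded DNA library in Tris/NaCl/DTT/glycerol buffer for 30 min at room temperature before washing, 0.1% formaldehyde crosslinking, proximity ligation (BsaI/T4 ligase, 1 h, 37 °C), PCR and Illumina NextSeq500 sequencing.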

The target in another assay is T2, ETV3L (Homo sapiens, UniProt Q6ZN32 1-361).
T2 sequence: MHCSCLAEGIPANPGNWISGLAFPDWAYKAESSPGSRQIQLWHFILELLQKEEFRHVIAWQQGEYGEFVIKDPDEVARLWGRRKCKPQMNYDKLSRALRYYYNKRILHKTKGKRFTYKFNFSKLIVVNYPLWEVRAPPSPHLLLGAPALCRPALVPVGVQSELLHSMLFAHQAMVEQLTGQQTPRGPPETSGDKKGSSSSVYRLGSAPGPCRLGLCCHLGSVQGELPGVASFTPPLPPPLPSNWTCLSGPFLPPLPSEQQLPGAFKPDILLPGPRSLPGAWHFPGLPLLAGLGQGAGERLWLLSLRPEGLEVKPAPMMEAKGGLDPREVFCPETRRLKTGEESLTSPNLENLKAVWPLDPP
In short, it runs like this:
as §1

The target in another assay is T3, ETS2 (Homo sapiens, UniProt P15036 1-469).
T3 sequence: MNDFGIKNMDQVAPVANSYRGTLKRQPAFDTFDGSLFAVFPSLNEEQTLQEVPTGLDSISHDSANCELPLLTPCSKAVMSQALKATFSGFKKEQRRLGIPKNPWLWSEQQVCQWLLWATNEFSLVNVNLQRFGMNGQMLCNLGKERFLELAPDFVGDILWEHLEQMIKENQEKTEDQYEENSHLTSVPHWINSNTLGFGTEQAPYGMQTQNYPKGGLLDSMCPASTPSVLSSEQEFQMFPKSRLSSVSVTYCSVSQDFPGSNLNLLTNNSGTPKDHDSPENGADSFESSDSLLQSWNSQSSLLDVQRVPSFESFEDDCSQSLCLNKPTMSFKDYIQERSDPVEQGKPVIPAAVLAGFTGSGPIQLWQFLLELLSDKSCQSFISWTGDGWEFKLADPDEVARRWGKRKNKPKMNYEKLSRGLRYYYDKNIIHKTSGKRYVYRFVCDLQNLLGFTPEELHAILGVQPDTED
In short, it runs like this: as §1

In the next assay the target is T4, SPDEF (Homo sapiens, UniProt O95238 1-335).
T4 sequence: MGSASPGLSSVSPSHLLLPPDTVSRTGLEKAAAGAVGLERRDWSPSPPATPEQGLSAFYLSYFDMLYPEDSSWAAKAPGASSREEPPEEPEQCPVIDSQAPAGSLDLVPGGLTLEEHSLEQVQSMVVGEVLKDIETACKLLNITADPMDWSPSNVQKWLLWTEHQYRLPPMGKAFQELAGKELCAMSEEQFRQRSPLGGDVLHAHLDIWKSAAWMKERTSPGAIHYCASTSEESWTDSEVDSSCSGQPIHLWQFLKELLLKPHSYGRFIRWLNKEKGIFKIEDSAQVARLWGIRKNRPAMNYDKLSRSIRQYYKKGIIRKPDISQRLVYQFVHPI
In outline: as §1

In another assay the target is T5, ETV7 (Homo sapiens, UniProt Q9Y603 1-341).
T5 sequence: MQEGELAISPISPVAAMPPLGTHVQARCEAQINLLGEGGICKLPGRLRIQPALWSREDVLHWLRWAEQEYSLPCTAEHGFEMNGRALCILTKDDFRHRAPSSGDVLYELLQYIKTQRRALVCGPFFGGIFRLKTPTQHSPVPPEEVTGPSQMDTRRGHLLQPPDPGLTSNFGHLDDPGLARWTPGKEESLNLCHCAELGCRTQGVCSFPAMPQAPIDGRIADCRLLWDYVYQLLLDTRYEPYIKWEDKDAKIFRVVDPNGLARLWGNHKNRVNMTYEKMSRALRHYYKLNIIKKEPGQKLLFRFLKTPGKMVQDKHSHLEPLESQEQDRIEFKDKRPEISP
In outline:
as §1

A further assay has as its target T6, ELF5 (Homo sapiens, UniProt Q9UKW6-2 1-255).
T6 sequence: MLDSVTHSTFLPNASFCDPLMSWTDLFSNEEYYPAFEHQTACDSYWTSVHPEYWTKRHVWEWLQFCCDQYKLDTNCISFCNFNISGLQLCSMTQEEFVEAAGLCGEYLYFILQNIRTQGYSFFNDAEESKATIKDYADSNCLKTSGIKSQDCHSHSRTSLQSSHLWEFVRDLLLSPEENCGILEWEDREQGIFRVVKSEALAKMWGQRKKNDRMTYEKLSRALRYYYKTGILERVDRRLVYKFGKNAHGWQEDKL
In short, it runs like this: as §1

The target in the next assay is T7, ETV3 (Homo sapiens, UniProt P41162-2 1-143).
T7 sequence: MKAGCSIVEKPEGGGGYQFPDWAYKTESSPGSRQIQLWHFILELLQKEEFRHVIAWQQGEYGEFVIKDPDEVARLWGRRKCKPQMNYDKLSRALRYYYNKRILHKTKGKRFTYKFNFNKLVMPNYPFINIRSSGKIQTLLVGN
In short, it runs like this:
as §1

For another assay, the target named is ETV6 (Homo sapiens, UniProt P41212 1-452). In short, it runs like this:
as §1

ETV6, sequence (P41212 whole entry): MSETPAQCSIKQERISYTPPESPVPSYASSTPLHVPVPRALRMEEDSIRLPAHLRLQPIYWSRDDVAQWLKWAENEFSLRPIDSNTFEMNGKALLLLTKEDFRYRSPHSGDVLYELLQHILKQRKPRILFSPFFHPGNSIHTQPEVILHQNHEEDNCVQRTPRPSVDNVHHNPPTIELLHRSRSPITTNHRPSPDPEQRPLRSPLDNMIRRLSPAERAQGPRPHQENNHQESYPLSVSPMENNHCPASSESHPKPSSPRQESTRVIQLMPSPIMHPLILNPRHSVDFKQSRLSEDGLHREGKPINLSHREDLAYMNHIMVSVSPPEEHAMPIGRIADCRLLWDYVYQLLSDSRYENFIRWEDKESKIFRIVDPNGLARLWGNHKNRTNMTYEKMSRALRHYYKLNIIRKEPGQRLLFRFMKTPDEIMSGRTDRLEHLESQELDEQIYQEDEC

In the case of CGAACA, the binding signal with ERF was 1.17 fold enrichment (6-mer frequency, TF over GST control); with ETV3L it was 1.13 fold enrichment (6-mer frequency, TF over GST control); in the assay with ETS2, 1.22 fold enrichment (6-mer frequency, TF over GST control); in the assay with SPDEF it was 1.1 fold enrichment (6-mer frequency, TF over GST control); with ETV7, 1.2 fold enrichment (6-mer frequency, TF over GST control); with ELF5, 1.05 fold enrichment (6-mer frequency, TF over GST control). The binding signal with ETV3 was 1.15 fold enrichment (6-mer frequency, TF over GST control); with ETV6 it was 1.19 fold enrichment (6-mer frequency, TF over GST control).
Regarding GCCCTC, the binding signal with ERF is 1.26 fold enrichment (6-mer frequency, TF over GST control); in the assay with ETV3L, 1.09 fold enrichment (6-mer frequency, TF over GST control); with ETS2 it was 1.24 fold enrichment (6-mer frequency, TF over GST control); in the assay with SPDEF it was 1.08 fold enrichment (6-mer frequency, TF over GST control); with ETV7, 1.22 fold enrichment (6-mer frequency, TF over GST control); with ELF5, 1.1 fold enrichment (6-mer frequency, TF over GST control). Further, the binding signal is 1.17 fold enrichment (6-mer frequency, TF over GST control) with ETV3 and 1.05 fold enrichment (6-mer frequency, TF over GST control) in the assay with ETV6.
In the case of ACATTG, the binding signal in the assay with ERF was 1.26 fold enrichment (6-mer frequency, TF over GST control); in the assay with ETV3L, 1.18 fold enrichment (6-mer frequency, TF over GST control); in the assay with ETS2, 1.17 fold enrichment (6-mer frequency, TF over GST control); with SPDEF, 1.12 fold enrichment (6-mer frequency, TF over GST control); in the assay with ETV7 it was 1.2 fold enrichment (6-mer frequency, TF over GST control); with ELF5 it was 1.07 fold enrichment (6-mer frequency, TF over GST control). For the same sequence, the binding signal with ETV3 was 1.1 fold enrichment (6-mer frequency, TF over GST control); in the assay with ETV6, 1.21 fold enrichment (6-mer frequency, TF over GST control).
On to TGCGAA, for which the binding signal with ERF is 1.07 fold enrichment (6-mer frequency, TF over GST control); in the assay with ETV3L it was 1.1 fold enrichment (6-mer frequency, TF over GST control); with ETS2 it was 1.1 fold enrichment (6-mer frequency, TF over GST control); with SPDEF it was 1.2 fold enrichment (6-mer frequency, TF over GST control); in the assay with ETV7 it was 1.18 fold enrichment (6-mer frequency, TF over GST control); with ELF5 it was 1.13 fold enrichment (6-mer frequency, TF over GST control). The binding signal was 1.16 fold enrichment (6-mer frequency, TF over GST control) with ETV3 and 1.09 fold enrichment (6-mer frequency, TF over GST control) with ETV6.
On to CACGAA, for which the binding signal with ERF is 1.18 fold enrichment (6-mer frequency, TF over GST control); with ETV3L it was 1.01 fold enrichment (6-mer frequency, TF over GST control); in the assay with ETS2, 1.12 fold enrichment (6-mer frequency, TF over GST control); with SPDEF, 1.08 fold enrichment (6-mer frequency, TF over GST control); with ETV7, 1.16 fold enrichment (6-mer frequency, TF over GST control); with ELF5, 1.02 fold enrichment (6-mer frequency, TF over GST control). In addition, the binding signal with ETV3 was 1.05 fold enrichment (6-mer frequency, TF over GST control); with ETV6, 1.07 fold enrichment (6-mer frequency, TF over GST control).
As to GCTACA, the binding signal was 1.2 fold enrichment (6-mer frequency, TF over GST control) with ERF; 1.29 fold enrichment (6-mer frequency, TF over GST control) with ETV3L; 1.17 fold enrichment (6-mer frequency, TF over GST control) with ETS2; 1.25 fold enrichment (6-mer frequency, TF over GST control) in the assay with SPDEF; 1.18 fold enrichment (6-mer frequency, TF over GST control) with ETV7; 1.19 fold enrichment (6-mer frequency, TF over GST control) with ELF5. The binding signal in the assay with ETV3 is 1.17 fold enrichment (6-mer frequency, TF over GST control); with ETV6, 1.17 fold enrichment (6-mer frequency, TF over GST control).
In the case of TAAACA, the binding signal with ERF was 1.31 fold enrichment (6-mer frequency, TF over GST control); with ETV3L, 1.25 fold enrichment (6-mer frequency, TF over GST control); with ETS2 it was 1.27 fold enrichment (6-mer frequency, TF over GST control); with SPDEF it was 1.27 fold enrichment (6-mer frequency, TF over GST control); with ETV7, 1.24 fold enrichment (6-mer frequency, TF over GST control); with ELF5 it was 1.22 fold enrichment (6-mer frequency, TF over GST control). Besides, the binding signal with ETV3 was 1.25 fold enrichment (6-mer frequency, TF over GST control); with ETV6 it was 1.25 fold enrichment (6-mer frequency, TF over GST control).
For AGTTTC, the binding signal in the assay with ERF is 1.22 fold enrichment (6-mer frequency, TF over GST control); in the assay with ETV3L, 1.33 fold enrichment (6-mer frequency, TF over GST control); with ETS2, 1.3 fold enrichment (6-mer frequency, TF over GST control); in the assay with SPDEF, 1.19 fold enrichment (6-mer frequency, TF over GST control); with ETV7, 1.29 fold enrichment (6-mer frequency, TF over GST control); with ELF5 it was 1.65 fold enrichment (6-mer frequency, TF over GST control). The binding signal in the assay with ETV3 was 1.36 fold enrichment (6-mer frequency, TF over GST control); in the assay with ETV6, 1.29 fold enrichment (6-mer frequency, TF over GST control).

Source of the values: publication PMC7862700, “An all-to-all approach to the identification of sequence-specific readers for epigenetic DNA modifications on cytosine”.
